Among all 330,000 compounds or so, about 10,000 (3%) were called active. The sample holds actives, similar compounds and a random draw of the others, so the mix is not that of the screen.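 How the source made its calls: active means inhibition of at least 50% at 8 µM in the primary screen; inactive means the rest.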

This note sets out measurements from PubChem BioAssay AID485346 (Sanford-Burnham Center for Chemical Genomics, 2010).

For the experiment, the target named is Protein Mdm4 (Homo sapiens) + E3 ubiquitin-protein ligase Mdm2 (Homo sapiens) (UniProt O15151+Q00987). In words: disruptors of Mdm2/MdmX RING complex – cell-based, luminescence, split luciferase, SaOS-2, uHTS, primary screen (AID 485346). To be noted: SaOS-2 split-luciferase Mdm2/MdmX complementation, at 8 µM, stronger effect = higher value.
Sequence of Protein Mdm4 (Homo sapiens) + E3 ubiquitin-protein ligase Mdm2 (Homo sapiens) (O15151 whole entry, looked up): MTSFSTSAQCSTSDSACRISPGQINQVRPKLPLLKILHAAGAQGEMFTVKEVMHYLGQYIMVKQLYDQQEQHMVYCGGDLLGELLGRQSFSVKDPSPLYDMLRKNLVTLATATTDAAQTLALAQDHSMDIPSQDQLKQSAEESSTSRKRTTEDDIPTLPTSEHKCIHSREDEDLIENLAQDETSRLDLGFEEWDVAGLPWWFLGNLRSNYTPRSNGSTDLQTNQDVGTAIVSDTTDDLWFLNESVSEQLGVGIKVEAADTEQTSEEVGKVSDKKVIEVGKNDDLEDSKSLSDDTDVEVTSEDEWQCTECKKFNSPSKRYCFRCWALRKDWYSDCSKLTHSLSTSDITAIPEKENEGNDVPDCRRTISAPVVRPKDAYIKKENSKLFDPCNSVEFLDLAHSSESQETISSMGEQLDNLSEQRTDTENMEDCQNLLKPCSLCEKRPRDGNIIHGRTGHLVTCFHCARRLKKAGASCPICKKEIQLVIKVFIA
Sequence of Protein Mdm4 (Homo sapiens) + E3 ubiquitin-protein ligase Mdm2 (Homo sapiens) (Q00987 whole entry, looked up): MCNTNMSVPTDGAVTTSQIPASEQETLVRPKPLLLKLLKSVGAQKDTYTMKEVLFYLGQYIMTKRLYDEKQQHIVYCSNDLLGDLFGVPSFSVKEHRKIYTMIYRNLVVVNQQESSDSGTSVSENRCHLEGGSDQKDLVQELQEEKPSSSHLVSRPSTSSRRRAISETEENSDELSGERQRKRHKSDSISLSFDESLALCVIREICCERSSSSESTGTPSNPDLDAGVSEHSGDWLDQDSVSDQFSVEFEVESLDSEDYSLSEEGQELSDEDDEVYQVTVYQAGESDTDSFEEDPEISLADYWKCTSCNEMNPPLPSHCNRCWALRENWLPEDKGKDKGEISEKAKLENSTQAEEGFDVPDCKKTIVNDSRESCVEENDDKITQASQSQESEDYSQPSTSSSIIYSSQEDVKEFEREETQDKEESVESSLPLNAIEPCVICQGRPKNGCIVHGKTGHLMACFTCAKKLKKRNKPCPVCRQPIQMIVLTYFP
`N#CC1=C(N)Oc2c(c(=O)oc3ccccc23)C1c1ccccc1OC(=O)c1cccs1` (stereo not given): the inhibition (as a rule, the relative decrease from the control value, in per cent) was 62.3% (active). With `C[C@]12CC[C@H](O)C[C@H]1CC[C@@H]1C2CC[C@]2(C)[C@@H](C3=CC(=O)OC3)[C@@H](O)C[C@]12O` (stereo not given in full), the inhibition was 45.4% (inactive).

On to `O=C(O)COc1ccccc1/C=C1\C(=O)NC(=O)N(CCC2=CCCCC2)C1=O`, for which the inhibition was 2.61% (inactive). Take `c1ccc(CCNC2CCCCCC2)cc1`: the inhibition is 24.6% (inactive). The same measure for `O=Cc1cn(Cc2ccc(F)cc2Cl)c2ccccc12`: 50.9% (active); for `CN(C)c1nc(N(C)C)nc(N(C#N)CCCl)n1`: 28.9% (inactive); for `Cc1ccc(-c2cc(C(=O)N3CCC4(CC3)OCCO4)no2)cc1`: -32.3% (inactive). Under `Cc1cc(N2C(=O)C3CCCN3C2c2ccc(Cl)c(Cl)c2)no1` (stereo not given) stands -4.12% (inactive); under `CCOP(=O)(OCC)C(NC(=O)c1ccc(C)cc1)C(Cl)(Cl)Cl` (stereo not given), -8.99% (inactive). As to `CNC(=S)N/N=C1\C2CN3CCN(C2)CC1(c1ccccc1)C3`, the inhibition is -27.4% (inactive). The same measure for `CC(=NCc1ccc2c(c1)OCO2)c1c(O)[nH]c(=O)[nH]c1=O`: -16% (inactive); for `O=c1c2ccccc2nc(/C=C/c2ccco2)n1-c1ccccc1O`: -1.65% (inactive). Take `CNCC(O)c1cc(F)c(OCc2ccccc2)c(OCc2ccccc2)c1F` (stereo not given): the inhibition was 86.6% (active). Under `COC(=O)C1=C(c2ccc(F)cc2OCc2ccccc2)C[C@@H]2CC[C@H]1N2C(=O)NCc1ccc(OC)c(OC)c1` stands 14.8% (inactive). On to `O=C1C2(Cl)C3(Cl)C4(Cl)C(Cl)(Cl)C5(Cl)C3(Cl)C1(Cl)C5(Cl)C24Cl` (stereo not given), for which the inhibition was 99.3% (active). Regarding `CCCCn1c(=O)c(C(=O)Nc2ccccc2Cl)c(O)c2ccccc21`, the inhibition was 37.6% (inactive). With `COC(=O)C1=C(c2ccc(F)cc2OCc2ccccc2)C[C@@H]2CC[C@H]1N2C(=O)NCc1ccc2[nH]ccc2c1`, the inhibition was 52.5% (active). As for `CC(Cc1ccccc1)NC=O` (stereo not given), the inhibition was 12.4% (inactive). Take `CCNc1nc2[nH]c(=O)c3c(c2s1)OC(N)=C(C#N)C3c1cccs1` (stereo not given): the inhibition is 17.9% (inactive). On to `COc1ccc(CCn2c(O)c(C=NC3CC3)c(=O)[nH]c2=O)cc1OC`, for which the inhibition was 24.7% (inactive). `CC[N+]1(C)CCCC(OC(=O)C(O)(c2ccccc2)c2ccccc2)C1` (stereo not given): the inhibition was 12.9% (inactive). Under `O=C1NC(=O)C(C/C=C/c2ccccc2)C(=O)N1` stands -4.93% (inactive); under `c1ccc2sc(C3CCCNC3)nc2c1` (stereo not given), -26.6% (inactive); under `CNC(=O)O/N=C(\N)Cc1csc2ccccc12`, 78.8% (active).

As to `COC(=O)C1=C(c2ccc(-c3ccccc3)c(F)c2)C[C@@H]2CC[C@H]1N2C(=O)NCc1ccc(F)cc1`, the inhibition was 21.7% (inactive).

For the molecule `COC(=O)C1=C(c2ccc(F)cc2OCc2ccccc2)C[C@@H]2CC[C@H]1N2C(=O)NCc1ccc(Cl)cc1`, the inhibition was 55.7% (active). The same measure for `Cc1cc(=O)oc2c(C)c(OCC(=O)N3CCN(Cc4ccc5c(c4)OCO5)CC3)ccc12`: 1.14% (inactive).

For `CCCCC(=O)N/N=C/c1c(O)n(-c2ccccc2)c(=O)[nH]c1=O`, the inhibition is 10.7% (inactive). Take `c1cc2c(cc1C1OCC3C(c4ccc5c(c4)OCO5)OCC13)OCO2` (stereo not given): the inhibition was 1.17% (inactive). The same measure for `O=C(c1cc2nc(-c3ccccc3)cc(-c3ccccc3)n2n1)N1CCC2(CC1)OCCO2`: 55.7% (active); for `CC(=O)N(C1=NCCCS1)c1ccccc1F`: 14.4% (inactive). The same measure for `Cc1ccc(C)c(NC2=NCCCS2)c1`: 11.6% (inactive); for `Cc1nc2ccccc2c(=O)n1-c1ccc(Cl)cc1Cl`: -13.3% (inactive); for `CCOP(=O)(OCC)C(O)c1ccc(OC)cc1OC` (stereo not given): 19.2% (inactive). Under `O=C(c1cc(-c2ccncc2)nc2ccccc12)N1CCC2(CC1)OCCO2` stands -28.6% (inactive); under `COC(=O)C1=C(c2ccccc2OCc2ccccc2)C[C@@H]2CC[C@H]1N2C(=O)NCc1ccc(OC)cc1`, 12.6% (inactive).

As for `O=C1NC(=O)N(Cc2ccco2)C(=O)/C1=C\c1ccc(-c2ccc(F)cc2)o1`, the inhibition was -9.82% (inactive). On to `CC(=O)N1CN2CN(C(C)=O)CC(C(=O)c3ccc(Br)cc3)(C2)C1`, for which the inhibition is 26.2% (inactive). Under `COC1=CC=C2[C@H]3Cc4ccc(OC)c5c4[C@@]2(CCN3C)C1O5` (stereo not given in full) stands 11% (inactive); under `CCOP(=O)(OCC)C(NC(=O)c1ccc(OC)cc1)C(Cl)(Cl)Cl` (stereo not given), 16.4% (inactive). Take `Cc1cccc(-n2c(O)c(C=NC34CN5CN(CN(C5)C3)C4)c(=O)[nH]c2=O)c1`: the inhibition was -8.36% (inactive).

`CCCCCCCCCCCCn1ccc(=N)cc1`: the inhibition was 97.2% (active). The same measure for `CCOc1ccc(C2SCC(=O)Nc3c2c(C)nn3C2CCOC(C)(C)C2)cc1` (stereo not given): 3.37% (inactive).

In the case of `C/C(=N/O)c1ccc2ccc3ccccc3c2c1`, the inhibition was -52.9% (inactive). With `CCOc1ccc(-c2cc(C)[n+](CCN(CC)CC)c(-c3ccc(OCC)cc3)c2)cc1`, the inhibition was 90.7% (active).

`Cc1cccc2c(CCN)c[nH]c12`: the inhibition is 13.4% (inactive). With `CC(=O)c1ccc(OC(NC(=O)Cc2ccccc2)C(Cl)(Cl)Cl)cc1` (stereo not given), the inhibition is 6.38% (inactive). Under `COc1cc(-n2c(=S)[nH]c3ccc(C)cc3c2=O)c(Cl)cc1Cl` stands 40.1% (inactive); under `CCCCCn1c(=O)c(C(=O)NCc2ccccn2)c(O)c2ccccc21`, 13.9% (inactive); under `COc1ccc(C2N3CC(C)(C)CN23)cc1` (stereo not given), 4.71% (inactive). Under `OC1/C(=C/c2ccc(C(F)(F)F)cc2)N2CCC1CC2` (stereo not given) stands 17.5% (inactive); under `O=C(NC(c1ccc(Cl)cc1)P(=O)(Oc1ccccc1)Oc1ccccc1)OCc1ccccc1` (stereo not given), 18.9% (inactive); under `O=C(Nc1cccc2ccccc12)N1CCC2(CC1)OCCO2`, -30% (inactive).

In the case of `O=C1NC(=O)N(CCc2ccc(F)cc2)C(=O)/C1=C/C=C/c1ccccc1`, the inhibition is 99.4% (active). Under `CCCCC(=O)N/N=C/c1c(O)n(CC)c(=S)n(CC)c1=O` stands 10.6% (inactive).

Take `CN(C)C(=O)Oc1cc(=O)n2c3c(cccc13)CCC2`: the inhibition was 19.2% (inactive).

`COC(=O)C1=C(c2ccc(F)cc2OCc2ccccc2)C[C@@H]2CC[C@H]1N2C(=O)NCc1ccc(C(C)(C)C)cc1`: the inhibition was 48.4% (inactive). Consider `CC[C@H]1CC2CN3CCc4c([nH]c5ccccc45)C(C(=O)OC)(C2)C13` (stereo not given in full), for which the inhibition was 33.7% (inactive). On to `NCCc1ccc(S(=O)(=O)F)cc1`, for which the inhibition was 5.92% (inactive). `CC(=C1C(=O)c2ccccc2C1=O)N1CCN(CCN=Cc2c(O)n(C)c(=O)n(C)c2=O)CC1`: the inhibition was -1.58% (inactive). Under `CC(C)c1c(CN(C)C(C)Cc2ccccc2)n(C)n(-c2ccccc2)c1=O` (stereo not given) stands -0.74% (inactive); under `COc1cccc(N2C(=O)NC(=O)/C(=C\c3ccc([N+](=O)[O-])s3)C2=O)c1`, 7.01% (inactive). The same measure for `CCCCC(=O)N/N=C/c1c(O)n(CCC2=CCCCC2)c(=O)[nH]c1=O`: 50.4% (active); for `O=C1NC(=O)C(CCc2ccccn2)(Cc2cccc(Cl)c2Cl)C(=O)N1c1ccc(Br)cc1` (stereo not given): 17.3% (inactive); for `CC(=O)NC(=O)NC(C)Cc1ccccc1` (stereo not given): 15.7% (inactive). The same measure for `CN1CCN(/N=C/c2c[nH]c3ccccc23)CC1`: -22.1% (inactive); for `Cn1c(C(=O)N2CCC(C(=O)N3CCC4(CC3)OCCO4)CC2)cc2sccc21`: -1.94% (inactive).

As to `O=C(O)c1ccccc1NC(=O)C1C2CCC(O2)C1C(=O)O` (stereo not given), the inhibition was 40.4% (inactive).

In the case of `CCCn1c(C(=O)c2ccccc2OC)nc2ccccc21`, the inhibition is 10.6% (inactive).

Consider `Cc1ccc(Cn2nnnc2CN2CCC(n3nnc4ccccc43)CC2)cc1`, for which the inhibition is 26.2% (inactive). Under `CC(Cc1ccccc1)NCCC(c1ccccc1)c1ccccc1` (stereo not given) stands 63% (active); under `CCC(=O)c1ccc(OCC(=O)N2CCN(CC(=O)Nc3ccc(C)cc3)CC2)cc1`, 30% (inactive); under `CC12CN3CC(C)(CN(C1)C3c1cccs1)C2` (stereo not given), -26.1% (inactive). `c1ccc(C2NCc3ccccc3-n3cccc32)cc1` (stereo not given): the inhibition was 19.8% (inactive). Under `Cc1cc2ccccn2c1C(C[N+](=O)[O-])c1c(F)cccc1Cl` (stereo not given) stands 97.4% (active); under `CN1CCC(N(C)Cc2cccnc2)CC1`, -0.974% (inactive); under `COc1ccc(CCn2c(O)c(C=NCCCn3ccnc3)c(=O)[nH]c2=O)cc1OC`, -17.9% (inactive). The same measure for `O=c1[nH]c(=O)n(-c2ccccc2)c(O)c1C=NC12CN3CN(CN(C3)C1)C2`: -21.9% (inactive).

As for `CC(C(=O)Nc1ccc(Cl)cc1Cl)N1CC=C(c2ccccc2)CC1` (stereo not given), the inhibition is -0.882% (inactive). `COc1ccccc1N=C1SCCCN1C`: the inhibition was -4.32% (inactive).

Consider `CN(C)CCN(CC1CCCN(Cc2ccccc2F)C1)C(=O)Cc1ccc(F)c(F)c1` (stereo not given), for which the inhibition was 15.4% (inactive). Under `CCCCCn1c(=O)c(C(=O)NCc2ccccc2)c(O)c2ccccc21` stands 62.6% (active); under `O=c1c2ccccc2nc(/C=C/c2ccc(F)cc2)n1-c1ccccc1O`, 60.9% (active). Consider `CC(C)n1c(=O)c(C=Nc2ccc(Br)cc2)c(O)n(Cc2ccco2)c1=O`, for which the inhibition is -33.1% (inactive). Under `COc1ccc2[nH]c3c(c2c1)CCN[C@H]3C` stands 9.11% (inactive); under `CC1(C)Cc2c(C#N)c(N3CCNCC3)nc(-c3ccco3)c2CS1`, 62% (active); under `CNC(=O)O/N=C(\N)Cc1csc2ccc(Cl)cc12`, 97.6% (active). Under `COC(=O)C1=C(c2cccc(OCc3ccccc3)c2)C[C@@H]2CC[C@H]1N2C(=O)NNCc1ccccc1` stands 29.6% (inactive). The same measure for `COC(=O)N(c1ccc(OC)cc1)P1(=S)OCCC(C)O1` (stereo not given): 7.17% (inactive); for `COC(=O)[C@@H]1C(OC(=O)c2ccccc2)CC2CCC1N2C` (stereo not given in full): 5.75% (inactive).
